# Test results published in PubChem BioAssay (NCATS).
# “And” between values parts separate entries of the source, which are not always exact repeats. Identical values can stand only once. Results filed as inconclusive are left out. Where a call stands in place of a potency, no number is given. The source made the active and inactive calls. Calls come from the whole dose curve; as a rule, active = well fitted curve in the direction sought with a large enough effect; inconclusive = small, poorly fitted or top-dose-only effect, or another doubt; inactive = no such curve, though single readings can be large; an effect the other way counts as inactive or inconclusive.
# Key:
# [1] = molecular target: N-terminal Xaa-Pro-Lys N-methyltransferase 1 (Homo sapiens) (UniProt Q9BV86); assay: qHTS Assay for Inhibitors of N-terminal methyltransferase 1 (NTMT1): LOPAC validation of the NTMT1 SAHH-coupled ThioGlo3 Assay (AID 1347143); note: nearly all actives have a fitted effect of over 70% in size; note: potency is the fitted concentration of half-maximal effect
# Sequence of N-terminal Xaa-Pro-Lys N-methyltransferase 1 (Homo sapiens) (Q9BV86 whole entry, looked up): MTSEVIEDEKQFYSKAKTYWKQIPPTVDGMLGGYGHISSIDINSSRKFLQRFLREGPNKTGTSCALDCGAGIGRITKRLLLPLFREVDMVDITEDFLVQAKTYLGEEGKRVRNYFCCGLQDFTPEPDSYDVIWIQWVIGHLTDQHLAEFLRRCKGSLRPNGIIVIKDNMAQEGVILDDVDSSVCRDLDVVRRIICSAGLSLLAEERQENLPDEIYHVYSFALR
# How it was run: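 Fluorescence read-out (excitation 340nm, emission 450nm) of SAH-derived thiol, measured via SAHH coupling and ThioGlo3, taken immediately and after a 30 min room-temperature reaction, then normalized to the background read. Enzyme: NTMT1 at 125nM; cofactor SAM 100uM in the added reagent.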
# [2] = test system: Zika virus NS2B-NS3 protease (unlinked); assay: Optimization of GU AMC qHTS for Zika virus inhibitors: Unlinked NS2B-NS3 protease assay (AID 1347151); note: nearly all actives have a fitted effect of over 80% in size; note: potency is the fitted concentration of half-maximal effect
# How it was run: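 Noncovalent NS2B hydrophilic domain–NS3 protease complex (25 nM final) in 10 mM Tris-HCl pH 8.0, 0.01% Tween 20; AMC substrate, room temperature 15 min (~20% conversion); fluorescence change normalized, 4-parameter Hill fit.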
# [3] = test system: Zika virus NS2B-NS3 protease; assay: Primary screen GU AMC qHTS for Zika virus inhibitors (AID 1347154); note: nearly all actives have a fitted effect of over 70% in size
# How it was run: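 Unlinked Zika NS2B hydrophilic domain/NS3 protease domain noncovalent complex (25 nM final) in 10 mM Tris-HCl pH 8.0, 0.01% Tween 20, with AMC peptide substrate. Fluorescence (ex 340, em 450 nm) change over 15 min, room temperature; percent inhibition fitted to 4-parameter Hill equation.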
# [4] = molecular target: Lysine-specific demethylase 5B (Homo sapiens) (UniProt Q9UGL1); assay: Optimization screen for KDM5B Histone Demethylases FDH coupled qHTS against the LOPAC library (AID 1347166)
# Sequence of Lysine-specific demethylase 5B (Homo sapiens) (Q9UGL1 whole entry, looked up): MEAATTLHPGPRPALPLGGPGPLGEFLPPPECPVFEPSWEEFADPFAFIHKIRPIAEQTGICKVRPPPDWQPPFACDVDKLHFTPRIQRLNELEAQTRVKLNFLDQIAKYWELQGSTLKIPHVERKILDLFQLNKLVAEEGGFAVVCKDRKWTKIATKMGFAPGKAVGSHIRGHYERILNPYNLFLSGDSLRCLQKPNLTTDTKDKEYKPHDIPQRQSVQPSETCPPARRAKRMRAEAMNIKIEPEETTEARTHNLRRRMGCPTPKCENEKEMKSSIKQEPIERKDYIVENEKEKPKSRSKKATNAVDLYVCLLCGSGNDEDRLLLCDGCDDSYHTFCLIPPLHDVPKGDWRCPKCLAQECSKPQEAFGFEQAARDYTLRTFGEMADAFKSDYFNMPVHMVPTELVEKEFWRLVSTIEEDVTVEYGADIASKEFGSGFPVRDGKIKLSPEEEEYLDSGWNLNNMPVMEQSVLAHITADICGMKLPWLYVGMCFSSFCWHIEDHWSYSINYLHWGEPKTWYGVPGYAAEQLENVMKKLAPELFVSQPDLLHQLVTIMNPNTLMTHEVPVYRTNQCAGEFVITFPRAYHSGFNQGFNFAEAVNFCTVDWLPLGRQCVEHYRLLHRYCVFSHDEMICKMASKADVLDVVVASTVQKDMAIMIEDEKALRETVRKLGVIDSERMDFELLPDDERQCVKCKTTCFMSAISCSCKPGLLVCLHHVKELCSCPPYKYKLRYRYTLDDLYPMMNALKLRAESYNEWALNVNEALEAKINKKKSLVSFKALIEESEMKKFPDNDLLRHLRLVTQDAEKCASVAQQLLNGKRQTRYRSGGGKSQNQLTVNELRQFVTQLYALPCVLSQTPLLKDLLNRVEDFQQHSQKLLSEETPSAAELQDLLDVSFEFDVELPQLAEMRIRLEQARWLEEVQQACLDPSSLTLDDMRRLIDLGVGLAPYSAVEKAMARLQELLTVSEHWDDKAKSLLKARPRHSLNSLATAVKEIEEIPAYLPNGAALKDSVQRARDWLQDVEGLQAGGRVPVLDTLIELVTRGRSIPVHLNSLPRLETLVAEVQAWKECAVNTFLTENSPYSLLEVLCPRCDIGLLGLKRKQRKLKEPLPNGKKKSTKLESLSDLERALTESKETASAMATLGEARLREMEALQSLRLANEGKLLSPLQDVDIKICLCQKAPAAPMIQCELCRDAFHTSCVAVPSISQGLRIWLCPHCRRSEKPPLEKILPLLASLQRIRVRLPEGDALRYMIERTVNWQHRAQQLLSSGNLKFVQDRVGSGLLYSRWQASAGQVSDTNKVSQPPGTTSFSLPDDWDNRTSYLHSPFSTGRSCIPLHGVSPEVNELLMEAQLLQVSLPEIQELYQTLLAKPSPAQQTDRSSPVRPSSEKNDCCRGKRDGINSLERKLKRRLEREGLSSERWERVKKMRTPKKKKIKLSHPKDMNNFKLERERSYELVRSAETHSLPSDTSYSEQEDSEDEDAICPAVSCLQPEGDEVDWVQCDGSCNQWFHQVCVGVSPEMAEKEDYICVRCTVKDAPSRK
# How it was run: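 KDM5BDeltaAP (200nM final) preincubated 10 min with compound, then 12.5uM H3K4Me3, 25uM a-ketoglutarate, ascorbate, Fe(II), NAD+ and FDH added; 50mM HEPES pH 7.5, 0.01% Tween-20. NADH fluorescence (340/450 nm) change over 30 min, room temperature.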
# [5] = test system: Zika virus NS2B-NS3 protease (unlinked complex); assay: Confirmatory screen GU AMC qHTS for Zika virus inhibitors (AID 1347153); note: nearly all actives have a fitted effect of over 70% in size
# How it was run: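 Fluorescence change (ex 340/em 450 nm) over 15 min, ~20% substrate conversion, normalized to no-inhibitor and no-enzyme controls, then Hill-fitted. Unlinked protease at 25 nM; AMC peptide 10 µM.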
# [6] = Vero cells viability qHTS for Zika virus inhibitors (AID 1347167)
# How it was run: (§1)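 Counter-screen for cytotoxicity of hits from NS2B-NS3 protease qHTS. Overnight-attached cells (2.5 x 10^5 cells/mL, DMEM/4% FBS) were dosed in titration, incubated 24 to 48 hours, then assayed by CellTiter Glo.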
# [7] = HepG2 cells viability qHTS for Zika virus inhibitors (AID 1347168)
# How it was run: as §1
# [8] = Confirmatory screen GU Rhodamine qHTS for Zika virus inhibitors qHTS (AID 1347157); conditions: purified enzyme assay, Rhodamine110 substrate fluorescence, 15 min; note: potency is the fitted concentration of half-maximal effect; nearly all actives have a fitted effect of over 70% in size
# How it was run: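 Percent inhibition derives from the 15-min fluorescence change (ex 480, em 540 nm), normalized to no-enzyme and no-inhibitor wells. Reactions contained 25 nM NS2B-NS3 complex and 1.5 microM substrate in 10 mM Tris-HCl pH 8.0.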
# [9] = ZIKV-mCherry secondary qHTS for Zika virus inhibitors (AID 1347158); note: top concentration of the series differs between compounds
# How it was run: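 Vero cells, 5,000/well, plated overnight at 37 °C, then compound added and infected with recombinant ZIKV-mCherry at MOI 1 for 48-72 h. PFA-fixed, Hoechst nuclear stain, high-content imaging; cells with mCherry intensity above 450 RFU scored infected, reported as percent infection.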
# [10] = Confirmatory screen NINDS Rhodamine qHTS for Zika virus inhibitors (AID 1347161); note: nearly all actives have a fitted effect of over 60% in size; note: potency is the fitted concentration of half-maximal effect
# How it was run: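 Purified linked NS2B-NS3 protease (NS2B hydrophilic domain joined to NS3 protease by flexible linker), 25 nM in 10 mM Tris-HCl pH 8.0, 0.01% Tween 20. Compounds titrated, 15 min preincubation at room temperature; 1.5 microM Rhodamine110 substrate, FITC fluorescence change over 15 min.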
# [11] = test system: Zika virus NS2B-NS3 protease (linked); assay: 384 well plate NINDS AMC confirmatory qHTS for Zika virus inhibitors (AID 1347163); conditions: Recombinant NS2B-NS3 protease, Ac-VKTGKR-AMC fluorescence; note: potency is the fitted concentration of half-maximal effect; nearly all actives have a fitted effect of over 50% in size
# How it was run: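 Linked protease 5/30/60 nM final; cpds up to 1 mM final, ~15 min preinc. Substrate Ac-VKTGKR-AMC 30 microM final. RT, dark, 25 min; FI ex 355/em 460; normalized to no-enzyme/no-inhibitor ctrls.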
# Furin (Homo sapiens) = Furin (Homo sapiens) (UniProt P09958); assay: Furin counterscreen qHTS for Zika virus inhibitors (AID 1347149); note: nearly all actives have a fitted effect of over 70% in size; note: potency is the fitted concentration of half-maximal effect
# Sequence of Furin (Homo sapiens) (P09958 whole entry, looked up): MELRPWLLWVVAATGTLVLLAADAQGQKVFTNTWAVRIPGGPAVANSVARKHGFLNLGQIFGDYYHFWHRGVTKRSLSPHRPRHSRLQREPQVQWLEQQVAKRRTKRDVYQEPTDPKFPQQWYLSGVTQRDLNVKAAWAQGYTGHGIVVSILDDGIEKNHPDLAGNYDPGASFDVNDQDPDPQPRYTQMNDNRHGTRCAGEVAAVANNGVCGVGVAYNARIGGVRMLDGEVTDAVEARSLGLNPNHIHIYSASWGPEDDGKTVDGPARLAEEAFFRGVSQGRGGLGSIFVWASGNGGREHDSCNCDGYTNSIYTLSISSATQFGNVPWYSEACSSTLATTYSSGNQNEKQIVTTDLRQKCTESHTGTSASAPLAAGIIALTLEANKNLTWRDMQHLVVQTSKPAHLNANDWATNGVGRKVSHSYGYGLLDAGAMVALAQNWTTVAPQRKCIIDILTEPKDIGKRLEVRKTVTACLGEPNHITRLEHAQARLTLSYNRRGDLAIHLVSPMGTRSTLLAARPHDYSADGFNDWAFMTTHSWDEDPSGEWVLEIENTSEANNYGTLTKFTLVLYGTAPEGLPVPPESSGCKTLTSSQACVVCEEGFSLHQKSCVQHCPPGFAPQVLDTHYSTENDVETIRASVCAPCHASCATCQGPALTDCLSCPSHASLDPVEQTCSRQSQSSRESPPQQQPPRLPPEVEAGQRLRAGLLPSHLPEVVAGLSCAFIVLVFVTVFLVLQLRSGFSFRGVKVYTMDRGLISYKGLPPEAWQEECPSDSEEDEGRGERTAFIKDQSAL
# How it was run: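 Fluorogenic cleavage of BOC-RVRR-AMC (2 microM final, Km ~15 µM) was monitored (ex 340, em 450 nm) at 37C after 15 min RT preincubation of 5 nM furin with compounds in HEPES pH 7.0 buffer with CaCl2 and Triton X-100. Percent inhibition was fitted to a 4-parameter Hill curve.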
# [12] = Tertiary RLuc qRT-PCR qHTS assay for Zika virus inhibitors (AID 1347169); note: top concentration of the series differs between compounds; nearly all actives have a fitted effect of over 55% in size
# How it was run: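 Vero cells (1,000/well) infected with recombinant ZIKV-RLuc (Cambodian) at MOI 1-2 after compound addition, 48-72 hrs at 37 degrees C. Live-cell Renilla luciferase substrate added; luminescence read after 1-1.5 hrs.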
# [13] = test system: Zika virus NS2B-NS3 protease (unlinked complex); assay: Primary screen GU Rhodamine qHTS for Zika virus inhibitors: Unlinked NS2B-NS3 protease assay (AID 1347159); note: nearly all actives have a fitted effect of over 60% in size
# How it was run: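 A qHTS format was used, with compound concentrations ranging up to 114 microM. Each compound was preincubated with 25 nM NS2B-NS3 protease, and the substrate was then added at 1.5 microM. Curves were fitted with a 4-parameter Hill model.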
# [14] = test system: Zika virus NS2B-NS3 protease (linked construct); assay: Primary screen NINDS Rhodamine qHTS for Zika virus inhibitors (AID 1347160); note: nearly all actives have a fitted effect of over 55% in size
# How it was run: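 Kinetic fluorescence (Ex 480 nm, Em 540 nm) over 15 min with 1.5 microM Rhodamine110 peptide and 25 nM linked protease.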
# [15] = test system: Zika virus NS2B-NS3 protease (linked construct); assay: 384 well plate NINDS Rhodamine confirmatory qHTS for Zika virus inhibitors (AID 1347164);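 note: fluorescence from protease cleavage of Ac-LKRR-rhodamine 110 substrate; nearly all actives have a fitted effect of over 65% in size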; note: potency is the fitted concentration of half-maximal effect
# How it was run: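 Linked NS2B-NS3 protease (final 5, 30 or 60 nM) preincubated ~15 minutes with compounds, then 10 microM Ac-LKRR-Rhodamine 110 added. Fluorescence (485/538 nm) read after 25 minutes at room temperature, normalized to no-enzyme and no-inhibitor controls.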
compound,measurement,setting,value
CN[C@H](CC(C)C)C(=O)N[C@H]1C(=O)N[C@@H](CC(N)=O)C(=O)N[C@H]2C(=O)N[C@H]3C(=O)N[C@H](C(=O)N[C@H](C(=O)O)c4cc(O)cc(O)c4-c4cc3ccc4O)[C@H](O)c3ccc(c(Cl)c3)Oc3cc2cc(c3O[C@@H]2O[C@H](CO)[C@@H](O)[C@H](O)[C@H]2O[C@H]2C[C@](C)(N)[C@H](O)[C@H](C)O2)Oc2ccc(cc2Cl)[C@H]1O,Potency,[1],inactive
same,Potency,[2],inactive
C[C@@H](CN1CCC(Cc2ccccc2)CC1)[C@@H](O)c1ccc(O)cc1,Potency,[1],inactive
same,Potency,[2],inactive
same,Potency,[3],inactive
same,outcome,[4],inactive
S=c1[nH]c(-c2ccccc2)cn1-c1ccccc1,outcome,[5],inactive
same,outcome,[6],inactive
same,outcome,[7],inactive
O=C(Nc1cccc(C(=O)Nc2ccc(S(=O)(=O)O)c3cc(S(=O)(=O)O)cc(S(=O)(=O)O)c23)c1)Nc1cccc(C(=O)Nc2ccc(S(=O)(=O)O)c3cc(S(=O)(=O)O)cc(S(=O)(=O)O)c23)c1,Potency,[8],2.82 µM (active) and 1.41 µM (active)
same,outcome,[9],inactive
same,Potency,[10],2 µM (active) and 1.26 µM (active)
same,Potency,[11],22.4 µM (active)
Cn1c(=O)c2[nH]c(-c3ccccc3)nc2n(C)c1=O,outcome,[6],inactive
same,outcome,[7],inactive
CC(C)NC[C@H](O)COc1cccc2[nH]ccc12,Potency,[2],inactive
same,Potency,[3],inactive
same,outcome,[4],inactive
O=C(/C=C/c1ccc(O)c(O)c1)OCCc1ccccc1,Potency,[1],35.5 µM (active)
same,outcome,[4],inactive
CNC(=O)[C@H]1O[C@@H](n2cnc3c(NCc4ccc(N)cc4)ncnc32)[C@H](O)[C@@H]1O,Potency,[2],inactive
same,Potency,[3],inactive
same,outcome,[4],inactive
COc1cccc(C(=O)NCCN2CCN(c3ccc(Cl)cc3)CC2)c1,Potency,[1],inactive
same,outcome,[4],inactive
NO,Potency,[2],inactive
Cc1ccccc1CNc1ncnc2c1ncn2C1OC(CO)C(O)C1O (centres undefined),Potency,Furin (Homo sapiens),inactive
same,Potency,[2],inactive
same,outcome,[4],inactive
same,outcome,[6],inactive
same,outcome,[7],inactive
same,Potency,[12],inactive
CC(N)C(=O)OC(C)(C)Cc1ccc(Cl)cc1 (centres undefined),Potency,[2],inactive
same,Potency,[3],inactive
same,outcome,[4],inactive
COC(=O)C1=C(C)NC(C)=C(C(=O)OC)C1c1cccc(NC(=O)NCCCN2CCC(c3cccc(OC)c3)CC2)c1,Potency,Furin (Homo sapiens),30.3 µM (active)
same,outcome,[5],inactive
same,Potency,[13],inactive
same,Potency,[14],inactive
same,Potency,[10],inactive
same,outcome,[6],inactive
NC(=O)C(=O)O,Potency,Furin (Homo sapiens),inactive
same,Potency,[2],inactive
same,outcome,[4],inactive
same,outcome,[6],inactive
same,outcome,[7],inactive
same,Potency,[12],inactive
Cc1cc2c(cc1Cl)N(C(=O)Nc1ccc(Oc3cccnc3C)nc1)CC2,Potency,[1],8.91 µM (active)
same,outcome,[4],inactive
COc1ccc(NC(=O)/C=C/c2ccc(Cl)cc2)cc1,Potency,[1],inactive
same,outcome,[4],inactive
Cc1cc(NC(=O)Nc2ccc3c(ccn3C)c2)sn1,Potency,[2],inactive
same,Potency,[3],inactive
same,outcome,[4],inactive
O=C(NOCC1CC1)c1cc(Br)c(F)c(F)c1Nc1ccc(I)cc1Cl,Potency,Furin (Homo sapiens),inactive
same,outcome,[5],inactive
same,Potency,[10],3.92 µM (active)
same,Potency,[11],44.7 µM (active)
same,Potency,[15],31.6 µM (active)
CCCCN(CC)c1nc(C)nc2c1c(C)cn2-c1c(C)cc(C)cc1C,Potency,[2],26.7 µM (active)
same,outcome,[5],inactive
same,Potency,[13],inactive
same,Potency,[14],inactive
same,outcome,[6],inactive
same,outcome,[7],inactive
CC(C)(NS(=O)(=O)c1ccc(Oc2ccc(F)cc2)cc1)C(=O)NO,Potency,[2],inactive
NCCSSCCN,Potency,[2],inactive
COc1ccc(Br)cc1S(=O)(=O)NC(=O)/C=C/c1ccccc1Cc1ccc2ccccc2c1,Potency,Furin (Homo sapiens),27 µM (active)
same,Potency,[2],5.32 µM (active)
same,Potency,[10],1.96 µM (active)
same,Potency,[11],0.251 µM (active)
same,Potency,[15],inactive
same,outcome,[6],inactive
same,outcome,[7],inactive
